Potency, outcome and max response data for ten molecules are collected here from PubChem BioAssay (NCATS).

Inconclusive results are not listed. Values without a mark were called inactive. Active and inactive are the calls of the source. Calls come from the whole dose curve; as a rule, active = well fitted inhibition curve with a large enough effect; inconclusive = small, poorly fitted or top-dose-only effect; inactive = flat fitted curve, though single readings scatter.
% is set by controls: 0 for no effect and ±100 for the full control effect; potency is the fitted concentration of half-maximal effect.

This assay has as its system NIH3T3. Nature of the assay: Cytotoxic Profiling of Annotated Libraries Using Quantitative High-Throughput Screening (AID 1296008). Note: nearly all actives have a fitted effect of over 60% in size. Particulars: Five cell lines viability, CellTiter-Glo ATP luminescence, 48-72 h; max response: hits give low values. Summed up: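 Compounds were pin-transferred onto cells and incubated 48 or 72 hr at 37 degree Celsius, 95% humidity. CellTiter-Glo was added, plates sat 10 min at room temperature, then ATP-coupled luminescence was imaged as the viability read-out.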
(Cellular ATP, detected with luciferase, serves as a proxy for viable cell number.)
Take `COc1ccc(C[C@@H](C)[C@@H](C)Cc2ccc(OC)c(OC)c2)cc1OC`: the Potency was 2.35 µM (active). Still for that read-out and setting: for `CC(=O)[C@]1(O)Cc2c(O)c3c(c(O)c2[C@@H](O[C@H]2C[C@H](N)[C@@H](O)[C@H](C)O2)C1)C(=O)c1ccccc1C3=O` the value was 0.264 µM (active). On to `CC(C)(O)[C@H]1CC[C@@](C)([C@H]2[C@@H](O)C[C@@]3(C)[C@@H]4C[C@H](O[C@@H]5O[C@H](CO)[C@@H](O)[C@H](O)[C@@H]5O)[C@H]5C(C)(C)[C@@H](O[C@@H]6OC[C@@H](O)[C@H](O)[C@@H]6O)CC[C@@]56C[C@@]46CC[C@]23C)O1`, for which the molecule was called inactive. Consider `COC1=C(OC)C(=O)C(CC=C(C)CCC=C(C)CCC=C(C)CCC=C(C)CCC=C(C)CCC=C(C)CCC=C(C)CCC=C(C)CCC=C(C)CCC=C(C)C)=C(C)C1=O`, for which the max response is 4.96%. `C[C@H](CCC(=O)O)[C@H]1CCC2C3C[C@H](O)[C@@H]4C[C@H](O)CC[C@]4(C)C3CC[C@@]21C` (stereo not given in full): the molecule was classed as inactive. Consider `CCOC(=O)C=C[C@H](C[C@@H]1CCNC1=O)NC(=O)[C@@H](CC(=O)[C@@H](NC(=O)c1cc(C)on1)C(C)C)Cc1ccc(F)cc1`, for which the max response was 0.598%. For `CNC(=O)c1ccc(Nc2cc(Nc3ccccc3S(=O)(=O)C(C)C)c3cc[nH]c3n2)nc1`, the Potency is 2.35 µM (active). On the same count and under the same terms, for `Cc1cnc(NC(=O)Nc2cc(Br)c(C)cc2OC[C@@H]2CNCCO2)cn1` the value was 4.18 µM (active). Turning to `C=C1CCC2[C@](C)(CO)C(O)CC[C@]2(C)C1CC=C1C(=O)OCC1O` (stereo not given in full), the max response was 3.77%. Consider `CC(C)N(CC[C@H](c1ccccc1)c1cc(CO)ccc1O)C(C)C`, for which the molecule was called inactive.
